Experimental data: PubChem BioAssay AID743025 (Vanderbilt Specialized Chemistry Center, 2013)
Values without a mark were called inactive. Calls of active or inactive are those of the source.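 How the source made its calls: active means IC50 below 10 µM at human M5 in a calcium flux test, acting as a negative modulator; inactive means the rest.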

The molecules below were run against Muscarinic acetylcholine receptor M5 (Homo sapiens) (UniProt P08912) (assay: inhibition of ACh-evoked M5 calcium signal – cell-based, single concentration, human M5 (AID 743025)). Settings: CHO-K1 hM5, ACh EC80 calcium flux, Fluo-4; at 10 µM; stronger effect = lower value.
Chain of Muscarinic acetylcholine receptor M5 (Homo sapiens) (P08912 whole entry, looked up): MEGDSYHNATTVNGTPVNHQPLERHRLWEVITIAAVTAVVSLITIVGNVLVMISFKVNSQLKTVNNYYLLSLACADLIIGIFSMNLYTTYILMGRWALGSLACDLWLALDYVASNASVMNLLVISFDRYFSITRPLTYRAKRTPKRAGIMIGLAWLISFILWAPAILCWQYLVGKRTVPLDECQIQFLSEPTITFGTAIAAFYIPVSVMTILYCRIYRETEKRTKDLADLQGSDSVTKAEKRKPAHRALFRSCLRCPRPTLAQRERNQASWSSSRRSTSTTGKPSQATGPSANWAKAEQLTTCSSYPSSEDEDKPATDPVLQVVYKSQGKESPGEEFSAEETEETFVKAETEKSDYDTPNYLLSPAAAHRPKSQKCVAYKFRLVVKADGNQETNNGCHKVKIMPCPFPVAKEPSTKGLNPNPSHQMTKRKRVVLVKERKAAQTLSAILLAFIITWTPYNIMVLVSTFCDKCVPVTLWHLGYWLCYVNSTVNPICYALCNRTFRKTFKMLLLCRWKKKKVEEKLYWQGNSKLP

Row | SMILES | activity remaining
1 | O=C(c1ccccc1)N1CCN2C(=O)c3ncccc3C12c1ccccc1 (configuration not stated) | 78.7%
2 | O=C(Nc1ccc(F)cc1)N1CCN2C(=O)c3ccccc3C12c1ccccc1 (configuration not stated) | 84.3%
3 | O=C(c1ccc2c(c1)CCO2)N1CCN2C(=O)c3ccccc3C12c1ccc(Cl)cc1 (configuration not stated) | 71.1%
4 | COc1ccc(C23c4ccccc4C(=O)N2CCN3C(=O)c2cccc(C(F)(F)F)c2)cc1 (configuration not stated) | 47.9% (active)
5 | Cc1ccc(C23NCCN2C(=O)c2ccccc23)cc1 (configuration not stated) | 77.4%
6 | O=C(c1ccc(SC(F)(F)F)cc1)N1CCN2C(=O)c3ccccc3C12c1ccccc1 (configuration not stated) | 1.05% (active)
7 | COc1ccccc1NC(=O)N1CCN2C(=O)c3ccccc3C12c1ccccc1 (configuration not stated) | 86.6%
8 | O=C(c1ccccc1F)N1CCN2C(=O)c3ccccc3C12c1ccccc1 (configuration not stated) | 85.8%
9 | O=C1c2ccccc2C2(c3ccccc3)N1CCN2S(=O)(=O)c1cccc(C(F)(F)F)c1 (configuration not stated) | 80%
10 | O=C(c1ccco1)N1CCN2C(=O)c3ccccc3C12c1ccccc1 (configuration not stated) | 81.3%
11 | Cc1ccc(C(=O)N2CCN3C(=O)c4ccccc4C23c2ccc(F)cc2)cc1 (configuration not stated) | 67.9%
12 | O=C(c1ccc(SC(F)(F)F)cc1)N1CCN2C(=O)c3ccccc3C12c1ccc(F)cc1 (configuration not stated) | -0.72% (active)
13 | COc1ccc(C23NCCN2C(=O)c2ccccc23)cc1 (configuration not stated) | 72.7%
14 | O=C1CCC2(c3ccccc3)Nc3ccccc3N12 (configuration not stated) | 81.8%
15 | O=C(c1cccc(F)c1)N1CCN2C(=O)c3ccccc3C12c1ccccc1 (configuration not stated) | 86%
16 | Cc1cccc(C(=O)N2CCN3C(=O)c4ncccc4C23c2ccccc2)c1 (configuration not stated) | 68.9%
17 | COc1ccc(C23c4ccccc4C(=O)N2CCN3C(=O)c2ccccc2)cc1 (configuration not stated) | 73%
18 | O=C(c1ccc(SC(F)(F)F)cc1)N1CCN2C(=O)c3ncccc3C12c1ccccc1 (configuration not stated) | 62.1%
19 | O=C(Nc1ccc(F)cc1F)N1CCN2C(=O)c3ccccc3C12c1ccc(Cl)cc1 (configuration not stated) | 77.2%

Row | SMILES | activity remaining
20 | O=C(c1cc(F)cc(F)c1)N1CCCN2C(=O)c3ccccc3C12c1ccc(Cl)cc1 (configuration not stated) | 76.8%
21 | COc1ccc(C23c4ccccc4C(=O)N2CCN3C(=O)c2cccc(C)c2)cc1 (configuration not stated) | 61.1%
22 | CC(C)(C)NC(=O)N1CCN2C(=O)c3ccccc3C12c1ccccc1 (configuration not stated) | 83.8%
23 | O=C(NCCNC(=O)c1ccccc1C(=O)c1ccc(F)cc1)c1ccccc1 | 86.1%
24 | CC(C)Oc1ccc(C(=O)N2CCN3C(=O)c4ccccc4C23c2ccc(Cl)cc2)cc1 (configuration not stated) | -1.43% (active)
25 | O=C(c1ccccc1C(F)(F)F)N1CCN2C(=O)c3ccccc3C12c1ccccc1 (configuration not stated) | 82.4%
26 | O=C(c1ccccn1)N1CCN2C(=O)c3ccccc3C12c1ccc(Cl)cc1 (configuration not stated) | 88.9%
27 | O=C(c1ccc(F)cc1F)N1CCN2C(=O)c3ccccc3C12c1ccccc1 (configuration not stated) | 69%
28 | O=C1c2ccccc2C2(c3ccccc3)N1CCN2C(=O)C1CC1 (configuration not stated) | 86.4%
29 | CS(=O)(=O)c1ccc(C23c4ccccc4C(=O)N2CCN3C(=O)c2ccc(F)c(F)c2)cc1 (configuration not stated) | 77.3%
30 | O=C(c1cccc(C(F)(F)F)c1)N1CCN2C(=O)c3ccccc3C12c1ccc(Cl)cc1 (configuration not stated) | 1.89% (active)
31 | COc1cccc(C(=O)N2CCN3C(=O)c4ccccc4C23c2ccc(Cl)cc2)c1 (configuration not stated) | 17.5% (active)
32 | O=C(c1ccc(SC(F)(F)F)cc1)N1CCCN2C(=O)c3ccccc3C12c1ccc(Cl)cc1 (configuration not stated) | 78.5%
33 | O=C(c1ccncc1)N1CCN2C(=O)c3ccccc3C12c1ccc(Cl)cc1 (configuration not stated) | 72.4%
34 | O=C(c1ccccn1)N1CCN2C(=O)c3ncccc3C12c1ccccc1 (configuration not stated) | 73.7%
35 | O=C1c2ccccc2C2(c3ccccc3)N1CCN2C(=S)Nc1cccc(Cl)c1 (configuration not stated) | 93%
36 | O=C(c1ccccc1)N1CCCC1c1ccccc1 (configuration not stated) | 88.8%
37 | O=C(c1ccc(OC(F)(F)F)cc1)N1CCCN2C(=O)c3ccccc3C12c1ccc(Cl)cc1 (configuration not stated) | 76.4%
